# MCL1 BIM primary – inhibitors of MCL1 binding to BIM-BH3, primary screen, biochemical, fluorescence polarization; inhibition, % at 10.9 µM; 320,000 tested, 0.68% active; AID 2057, 2009; GST-MCL1 / FITC-Bim-BH3 fluorescence polarization;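 active = inhibition above the mean inhibition of all tested compounds plus 3 SD, set per campaign, cut at about 40% in these data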;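 note: 0% = DMSO wells and 100% = unlabeled Bim-BH3 peptide control; higher means more loss of mP so more displacement of Bim peptide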
# GLD-1 RNA inh – GLD-1/TGE RNA complex disruptors, primary screen, biochemical, fluorescence polarization; Female germline-specific tumor suppressor gld-1 (Caenorhabditis elegans), Q17339; purified GLD-1 + fluorescein TGE RNA; inhibition, % at 5.96 µM; 320,000 tested, 0.44% active; AID 2280, 2010;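 active = percent inhibition above a per-plate cutoff, the plate mean of test compounds plus 3 SD, cut at about 30% in these data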;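 note: 0% = DMSO wells with GLD-1 and probe and 100% = wells lacking GLD-1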
# Target sequence (Q17339 whole entry, looked up): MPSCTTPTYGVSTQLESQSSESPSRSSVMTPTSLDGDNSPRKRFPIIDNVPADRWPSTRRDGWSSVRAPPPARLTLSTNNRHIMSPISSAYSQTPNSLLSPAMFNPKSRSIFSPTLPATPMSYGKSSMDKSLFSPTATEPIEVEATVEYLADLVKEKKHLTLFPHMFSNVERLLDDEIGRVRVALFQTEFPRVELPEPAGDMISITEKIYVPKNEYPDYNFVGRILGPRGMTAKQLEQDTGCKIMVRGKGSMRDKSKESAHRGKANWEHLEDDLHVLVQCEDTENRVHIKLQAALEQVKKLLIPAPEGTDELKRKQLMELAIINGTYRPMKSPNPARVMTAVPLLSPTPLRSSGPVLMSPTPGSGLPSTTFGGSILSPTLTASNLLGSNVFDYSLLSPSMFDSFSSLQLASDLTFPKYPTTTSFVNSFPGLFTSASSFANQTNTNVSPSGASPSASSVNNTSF
# BCLXL inh – inhibitors of human Bcl-xL, primary screen, biochemical, fluorescence polarization, HTS; Bcl-2-like protein 1 (Homo sapiens), Q07817; GST-Bcl-xL / FITC-Bim BH3 peptide fluorescence polarization; inhibition, % at 10.9 µM; 320,000 tested, 0.7% active; AID 2129, 2009;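 active = inhibition above the mean of all tested compounds plus 3 SD, cutoff set per campaign, cut at about 30% in these data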;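 note: 0% = DMSO wells and 100% = unlabeled Bim-BH3 peptide competitor; inhibitors lower millipolarization by displacing the labeled peptide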
# Mcl1-Bid inh – Mcl-1/Bid binding inhibitors, primary screen, biochemical, TR-FRET, 1536-well; TR-FRET Mcl-1/Bid-Dy647 peptide binding; inhibition, % at 21.7 µM; 220,000 tested, 0.97% active; AID 1021, 2008;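 active = compounds that cut the binding signal by more than half at the single screening dose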;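 note: His-tagged Mcl-1 with europium anti-His antibody binding Bid BH3 peptide; 0% = Mcl-1 plus peptide wells and 100% = peptide-only wells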
# Bim-Mcl-1 – inhibitors of Bim peptide binding to Mcl-1, primary screen, biochemical, bead-based flow cytometry, multiplex; Bim peptide-Mcl-1 binding; Induced myeloid leukemia cell differentiation protein Mcl-1 (Homo sapiens), Q07820; 190,000 tested, 0.1% active; inhibition, % at 10 µM; AID 1009, 2008; in the data active = inhibition above about 40%;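 note: 0% = no compound tracer wells and 100% = peptide blocker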
# Mcl1 Noxa PPI – Mcl-1/Noxa binding inhibitors, primary screen, biochemical, TR-FRET, 1536-well | Induced myeloid leukemia cell differentiation protein Mcl-1 (Homo sapiens), Q07820 | TR-FRET Mcl-1/Noxa peptide binding, 2 h | inhibition, % at 21.7 µM | 220,000 tested, 1.5% active | AID 1022, 2008;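 active = compounds that cut the protein-peptide binding signal by more than 50% relative to plate controls in a single-dose test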;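 note: His-tagged Mcl-1 with rhodamine Noxa BH3 peptide and terbium anti-His antibody; 0% = Mcl-1 plus Noxa peptide wells and 100% = peptide-only wells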
# * = called active by the depositor; nt = no result given. This is a sample that favours compounds with a hit; in the whole collection about 2.3% have one here.
SMILES,MCL1 BIM primary,GLD-1 RNA inh,BCLXL inh,Mcl1-Bid inh,Bim-Mcl-1,Mcl1 Noxa PPI
COC(=O)CCC(=O)OC1(C)C(=O)C2=CN(C3CCCC3)C(c3ccc(OC)cc3)=CC2=C(Br)C1=O (centres undefined),29,22,34*,-73,nt,17
CCS(=O)(=O)C1=NN2C(=N)/C(=C\c3ccc(SCc4ccco4)o3)C(=O)N=C2S1,nt,nt,nt,12,5,80*
CCOC(=O)c1sc(SCC(=O)Nc2ccc(N(C)C)cc2)nc1N,17,12,3,-41,-1,72*
Cc1cc(NS(=O)(=O)c2ccc(NC(=O)c3cnc(Cl)c(Cl)c3)cc2)nc(C)n1,1,1,-4,nt,nt,nt
O=C(O)c1ccccc1C(=O)c1ccc(Br)s1,-1,-7,-1,-20,1,54*
O=[N+]([O-])c1ccc(CSc2nnc(SCc3ccc(Cl)cc3)s2)cc1,-15,2,-9,-21,-2,-7
Cc1cc(Nc2ccccc2)nc(-c2ccccc2O)n1,3,8,0,8,2,25
C/C=C(/C)C(=O)Nc1cccc(C2=NOC3(C2)C[C@H](C(N)=O)N(C(=O)c2ccc(Cl)cc2)C3)c1 (some centres undefined),12,-12,7,-24,nt,9
COc1ccc2[nH]c3c(c2c1)CCn1c-3nc2sc(C(=O)Nc3ccccc3)c(C)c2c1=O,nt,nt,nt,75*,0,54*
O=C(CCCSc1ccccc1)Nc1nc(-c2ccco2)c(-c2ccco2)s1,22,1,7,-6,-1,52*
CC(=O)Nc1ccc(S(=O)(=O)NCc2ccccn2)cc1,-3,1,1,91*,0,4
CC1=NCCN1CCNC(=O)Nc1ccc(C(C)(C)C)cc1,7,1,2,-5,nt,4
Cc1cc(O)c(-c2cc(C(=O)Nc3sc4c(c3C(=O)NCc3ccco3)CCC4)[nH]n2)cc1C,1,-3,-1,-47,nt,71*

# From PubChem BioAssay
